# This is part of a sample that, as a whole, favours compounds with a hit. Of some 83,000 tested, about 20% had one in any assay.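 96-well plates, one dose, 48 hours. Percent growth reported; active if below 10.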 Activity calls are given as the source filed them.
# System: T-47D breast
# Test: NCI-60 one-dose screen, 48 h (100 = growth as untreated, 0 = no growth, -100 = all killed)
# Conditions: 10 µM unless noted
row,Structure (SMILES),growth
1,Fc1cccc(CNc2nc(SCCN3CCOCC3)nc3c2cnn3CC(Cl)c2ccc(Br)cc2)c1 (stereo not drawn),1.04% (active)
2,O=C(Nc1nc2ccc([N+](=O)[O-])cc2s1)Nc1ccc(Cl)cc1Cl,20.7% (inactive)
3,Nc1nnc(CS(=O)(=O)c2ccccc2)s1,102% (inactive)
4,CCCCCCCCc1ccc(C(=O)Nc2ccc(C)cc2C(=O)O)cc1,94% (inactive)
5,COc1ccc2c(c1)c(-c1cc(N)n3nc(-c4c[nH]c5ccccc45)cc3n1)cn2C,-63.5% (active)
6,Clc1ccc(CNc2nc(SCCN3CCOCC3)nc3c2cnn3CC(Cl)c2ccc(Br)cc2)cc1 (stereo not drawn),22.4% (inactive)
7,CCC(=O)c1cc(C(=O)OC)c2ccc3c4ccccc4ccc3n12,75.8% (inactive)
8,Nc1cc(-c2c[nH]c3ccc(Cl)cc23)nc2cc(-c3c[nH]c4ccccc34)nn12,-5.16% (active)
9,CCCCNc1ccc2c3c(cccc13)C(=O)N(NCC(O)COc1ccc3c(C)cc(=O)oc3c1)C2=O (stereo not drawn),80.8% (inactive)
10,O=C(OCCOCCO)N(c1cccc(Br)c1)c1nc(SCCN2CCOCC2)nc2c1cnn2CC(Cl)c1ccc(Br)cc1 (stereo not drawn),13.6% (inactive)
11,CCN1C(=O)N(CC)C2NNC(Sc3c(C(=O)O)c4ccccc4n(CC(C)C)c3=O)=NC21 (stereo not drawn),72.5% (inactive)
12,CCN1C(=O)N(CC)C2NNC(Sc3c(C(=O)O)c4ccccc4n(CCC(C)C)c3=O)=NC21 (stereo not drawn),73.5% (inactive)
13,COc1ccc(C(=O)c2cc(C(C)=O)c3c(C)cc(C)cn23)cc1,48.6% (inactive)
14,O=C(N/N=C/c1ccc(Cl)cc1)c1ccc(OCc2nc3ccc(Cl)cc3[nH]2)cc1,-19.6% (active)
15,COC(=O)c1cc(C(=O)C(Br)Br)n2c1ccc1c3ccccc3ccc12,1.99% (active)
16,O=C(Nc1nc2ccccc2s1)Nc1ccccc1Cl,68% (inactive)
17,Oc1ccc(Cl)c(Nc2ncnc3c2cnn3CC(Cl)c2ccc(Br)cc2)c1 (stereo not drawn),32.9% (inactive)
18,ClC(Cn1ncc2c(Nc3cccc(Br)c3)nc(SCCN3CCOCC3)nc21)c1ccc(Br)cc1 (stereo not drawn),-2.99% (active)
19,Nc1cc(-c2c[nH]c3ccc(F)cc23)nc2cc(-c3c[nH]c4ccccc34)nn12,18.3% (inactive)

row,Structure (SMILES),growth
1,O=C1Nc2cc(-c3ccc(NS(=O)(=O)c4ccc(F)c(Cl)c4)cc3)ccc2/C1=C/c1ccc[nH]1,14.7% (inactive)
2,O=C1CCC(N2C(=O)c3cccc(NCCOCCOCCOCCC(=O)NCCCC(=O)NC(c4ccc5c(c4)OCO5)c4cc(Cl)c5cccnc5c4O)c3C2=O)C(=O)C1 (stereo not drawn),16% (inactive)
3,Cn1cc(-c2cc3nc(-c4c[nH]c5ccccc45)cc(N)n3n2)c2ccccc21,-69.4% (active)
4,CN1C(=O)C(O)(CC(=O)c2cc3ccccc3oc2=O)c2ccccc21 (stereo not drawn),103% (inactive)
5,COc1ccc(Nc2nnc(-c3c[nH]c4ccccc34)o2)cc1,71.9% (inactive)
6,Cc1cccc(C)c1Nc1nnc(-c2c[nH]c3ccccc23)o1,87.1% (inactive)
7,Cc1ccc(O)cc1Nc1nc(SCCN2CCOCC2)nc2c1cnn2CC(Cl)c1ccc(Br)cc1 (stereo not drawn),-2.49% (active)
8,Fc1ccccc1CNc1nc(SCCN2CCOCC2)nc2c1cnn2CC(Cl)c1ccc(Br)cc1 (stereo not drawn),14.2% (inactive)
9,COC(=O)c1cc(C(=O)CBr)n2c1ccc1c3ccccc3ccc12,57.7% (inactive)
10,Oc1ccc(F)c(Nc2nc(SCCN3CCOCC3)nc3c2cnn3CC(Cl)c2ccc(Br)cc2)c1 (stereo not drawn),-6.68% (active)
11,COC(=O)c1c(C(=O)OC)c2ccc3c4ccccc4ccc3n2c1C(=O)C(C)Br (stereo not drawn),36.5% (inactive)
12,Cc1nn(-c2ccccc2)c2nc(C)n(C(=O)N/N=C/c3cccc([N+](=O)[O-])c3)c(=O)c12,91.4% (inactive)
13,COc1c2c(c(Br)c3c1C(CCc1ccccc1)N(C)CC3)OCO2 (stereo not drawn),33.6% (inactive)
14,COc1ccc2[nH]cc(-c3cc(N)n4nc(-c5c[nH]c6ccccc56)cc4n3)c2c1,-21.8% (active)
15,CC(C)(C)C(=O)C1CC(C#N)=C2C=Cc3c(ccc4ccccc34)N21 (stereo not drawn),72.8% (inactive)
16,Oc1ccc(Cl)c(Nc2nc(SCCN3CCOCC3)nc3c2cnn3CC(Cl)c2ccc(Br)cc2)c1 (stereo not drawn),0% (active)
17,Fc1ccc(F)c(CNc2nc(SCCN3CCOCC3)nc3c2cnn3CC(Cl)c2ccc(Br)cc2)c1 (stereo not drawn),10.8% (inactive)
18,CN1CCN(C(=O)Oc2cc3c(c4ccccc24)[C@H](CCl)CN3C(=O)c2cc3cc(OCCCN4CCC4)ccc3[nH]2)[C@H]2CSSC[C@H]21,-12.9% (active)
19,Nc1nc(-c2ccccc2)c(N=Nc2ccc(Cl)cc2Cl)s1,25.4% (inactive)
